CHRM1 agonist = human M1 muscarinic receptor agonists, primary screen, Fluo-8 calcium fluorescence, CHO-K1 cells, HTS; Muscarinic acetylcholine receptor M1 (Homo sapiens), P11229; CHO-K1 hM1, agonist mode; 0% DMSO, 100% acetylcholine EC100; AID 588814, 2011; actives 0.33% (n = 360,000); activation, % at 3 µM;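 active means activation above the run's mean compound activation plus 3 SD, cut at about 16% in these data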;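 further: peak over basal fluorescence ratio within a 140 s kinetic read after compound addition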
Target sequence (P11229 whole entry, looked up): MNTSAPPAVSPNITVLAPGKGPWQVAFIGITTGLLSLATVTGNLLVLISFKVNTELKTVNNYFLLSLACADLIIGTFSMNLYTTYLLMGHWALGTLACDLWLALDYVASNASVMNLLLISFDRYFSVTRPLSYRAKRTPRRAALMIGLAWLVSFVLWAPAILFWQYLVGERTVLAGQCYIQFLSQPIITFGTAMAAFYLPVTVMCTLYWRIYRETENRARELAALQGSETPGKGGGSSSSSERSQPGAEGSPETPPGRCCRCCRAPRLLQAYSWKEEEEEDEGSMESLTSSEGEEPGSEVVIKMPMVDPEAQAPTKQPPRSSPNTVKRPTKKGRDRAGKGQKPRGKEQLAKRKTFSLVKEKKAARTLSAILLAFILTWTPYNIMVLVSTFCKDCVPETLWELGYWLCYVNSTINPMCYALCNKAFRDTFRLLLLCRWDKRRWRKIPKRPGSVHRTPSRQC
CHO-K1 Ca antag = M1 antagonist counterscreen hit in parental CHO-K1 cells; AID 602250; inhibition, % at 3 µM; ATP-induced calcium, Fluo-8 fluorescence; actives 0.6% (n = 360,000);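 active means inhibition above a per-plate cutoff, the plate's mean sample inhibition plus 3 SD, cut at about 24% in these data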;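 further: 0% = DMSO plus EC80 ATP and 100% = DMSO alone without ATP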
CHO-K1 Ca PAM = nonselective calcium activators in parental CHO-K1 cells, primary screen, counter-screen for M1 PAM project, cell-based, Fluo-8 calcium fluorescence, full deck, 1536-well; ATP EC20; 0% at ATP EC20, 100% at ATP max; activation, % at 3 µM; actives 0.02% (n = 360,000);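 active means activation above the run cutoff, the mean activation of all test compounds plus 3 SD, cut at about 40% in these data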;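 further: peak over basal fluorescence ratio in a 140 s read after ATP addition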
M1 ag parental = counter-screen for M1 agonists: effect in parental CHO-K1 cells; Fluo-8 calcium fluorescence; scaled to maximal ATP response, vehicle zero; activation, % at 3 µM; actives 0.48% (n = 360,000); in the data active means activation above about 15%;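 further: untransfected CHO-K1 host cells lacking M1 receptor as counterscreen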
CHRM1 PAM = human M1 muscarinic receptor positive allosteric modulators, primary screen, CHO-K1 cells, Fluo-8 calcium fluorescence, 1536-well; activation, % at 3 µM; CHO-K1 hM1, ACh EC20; 0% = ACh EC20, 100% = maximal ACh; actives 0.088% (n = 360,000); Muscarinic acetylcholine receptor M1 (Homo sapiens), P11229; in the data active means activation above about 19%, passing the limit was not always enough
CHRM1 antagonist = human M1 muscarinic receptor antagonists, primary screen, CHO-K1 cells, Fluo-8 calcium fluorescence, 1536-well; AID 588852, 2011; inhibition, % at 3 µM; CHO-K1 hM1, ACh EC80 antagonist; actives 1.3% (n = 360,000); Muscarinic acetylcholine receptor M1 (Homo sapiens), P11229;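 active means percent inhibition above its own plate's cutoff, namely the mean of that plate's compound wells plus 3 SD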;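 further: peak over basal fluorescence ratio during 140 s after agonist addition; 0% = ACh EC80 plus DMSO and 100% = DMSO alone without agonist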
* hit, by the source's call; / = no result shown; + = active, no number. Most compounds without a hit are left out; they make up all but 2.4% or so of the library.

SMILES	CHRM1 agonist	CHO-K1 Ca antag	CHO-K1 Ca PAM	M1 ag parental	CHRM1 PAM	CHRM1 antagonist
CN(C)CCCN1C(=O)c2cccc3c(Br)ccc(c23)C1=O	-4	-12	12	1	-1	-2
CCCCN(C)c1c(C)nc2ccc(C(=O)Nc3cc(-c4ccccc4)ccc3OC)cn12	1	2	9	-1	8	-10
O=C(NC1CCCC1)C(c1ccc(F)cc1)N(Cc1ccccc1Cl)C(=O)CCl (configuration not stated)	-6	1	14	0	18	-18
O=C(COC(=O)C1CCN(S(=O)(=O)c2ccc3c(c2)OCCO3)CC1)Nc1ccc(C(F)(F)F)cc1	-3	24*	-16	2	8	-1
Cc1nc2ccc(NS(=O)(=O)c3ccc(F)cc3F)cc2s1	1	-5	3	10	-7	8
CCOC(=O)c1ccc(NC(=S)NCCc2ccccc2F)cc1	0	25*	-14	15*	-20	61*
CCN(CC)S(=O)(=O)c1cccc(-c2nnc(SCCOc3ccccc3)o2)c1	0	47*	7	1	-4	-15
CC(=O)c1cccc(OCc2cc(C(=O)N3CCC(N4CCCCC4)CC3)no2)c1	-5	-10	14	1	-22	48*
Cc1ccc(NC(=O)Nc2nnc([C@@H]3C[C@H](O)[C@@H](CO)O3)s2)cc1	-2	-6	1	0	-2	-3
CC(C)CN1Cc2ccccc2Oc2cc(Br)ccc2S1(=O)=O	29*	-14	41*	5	16	-11
COc1cc(/C=N\n2nnnc2N)ccc1OCc1ccc(F)cc1	-1	11	-7	1	-17	+
Cc1cccc(N2CC(C(=O)NCc3ccco3)CC2=O)c1C (configuration not stated)	-3	-2	6	2	-3	12
COc1ccccc1NC(=O)COC(=O)CCC(=O)c1cccs1	-3	-12	3	2	5	-6
O=C(Nc1ccc(Oc2ccccc2)nc1)C1CCN(Cc2cccc(F)c2)CC1	3	8	-2	24*	3	-1
COC(=O)Nc1ccc(S(=O)(=O)N2CCCC(C(=O)N3CCOCC3)C2)cc1 (configuration not stated)	-2	-11	13	1	7	-11
COC(=O)c1nc2n(n1)C(c1ccc(OC)c(OC)c1)C(C(=O)OC1CCCCC1)=C(C)N2 (configuration not stated)	-1	28*	-8	0	-3	14
CC(Cc1ccccc1)NC(=O)CSc1nc2nc3c(cc2c(=O)n1-c1ccccc1)COC(C)(C)C3 (configuration not stated)	16*	10	0	0	8	-5
CCOc1cc(C2C3=C(CC(C)(C)CC3=O)N(C)C3=C2C(=O)CC(C)(C)C3)ccc1O	-3	8	-3	0	1	2
O=C1N/C(=C/c2cccn2-c2ccccc2)C(=O)N1Cc1ccc(F)cc1	-6	-11	20	0	-1	1
COc1ccc(OCC(=O)NC(=S)Nc2ccc3c4c(cccc24)CC3)cc1	-1	13	14	22*	-1	8
CC(C)(C)NS(=O)(=O)c1ccc2nc(NC(=O)c3ccc(N4C(=O)CCC4=O)cc3)sc2c1	2	3	7	15*	6	-4
CC(CNC(=O)c1cc(COc2ccc3ncccc3c2)on1)c1ccccc1 (configuration not stated)	2	18	-6	17*	-14	43*
CC(=O)Nc1cccc(OCC(=O)Nc2ccccc2)c1	1	-8	2	1	7	-5
Cc1nc2sccn2c(=O)c1S(=O)(=O)N1CCN(c2cccc(Cl)c2)CC1	7	-3	-5	0	20	-4
CCSc1nnc(NC(=O)NC(CC)(C(F)(F)F)C(F)(F)F)s1	1	34*	-5	7	-2	7
SMILES	CHRM1 agonist	CHO-K1 Ca antag	CHO-K1 Ca PAM	M1 ag parental	CHRM1 PAM	CHRM1 antagonist
CCN(CC(=O)Nc1c(F)cccc1F)C(=O)c1ccc2ncsc2c1	2	10	14	7	7	-7
Cc1[nH]nc(-c2ccc(OCc3cnn(-c4ccccc4)c3)cc2O)c1Oc1ccc(F)cc1	-1	-15	17	0	6	-9
COc1ccc2cc(CCNS(=O)(=O)c3c(C)cc(C)cc3C)c(=O)[nH]c2c1	-4	-5	-2	3	2	3
O=[N+]([O-])c1ccc(S(=O)(=O)Nc2ccncc2)cc1	-4	-9	1	-1	2	-7
Cc1cc(C)c(S(=O)(=O)Nc2nccs2)c(C)c1	-5	-5	3	2	9	-13
CC(=O)c1cccc(S(=O)(=O)N2CCC(C(=O)OC3CCOC3=O)CC2)c1 (configuration not stated)	-2	14	-11	0	-11	27*
COc1ccc(Cl)cc1C(=O)Nn1cnnc1	4	-6	6	1	28	-20
O=C(Cc1nc(-c2ccc([N+](=O)[O-])cc2)cs1)Nc1ccccc1	18*	-7	19	8	7	-4
CCN(CC)CC(=O)NN=C(c1ccccc1)c1ccccc1	-6	-3	4	0	-19	27*
CCN(CC)C(=O)c1[nH]cnc1C(=O)N[C@H](C)c1ccccc1	-5	-17	20	1	11	-10
CCN(CC)CC#CC(C)(C)OC(C)=O	-13	-14	17	1	-2	4
CC(=O)N1CCN(S(=O)(=O)c2cccc(C(=O)NCCc3ccc(Cl)cc3)c2)CC1	-6	-1	-20	0	-5	4
COC(=O)C1CN(C(=O)COc2ccc(C)c(C)c2)c2ccccc2O1 (configuration not stated)	-4	-14	-12	2	0	1
O=C(NCCCN1CCCC1=O)C1CCCO1 (configuration not stated)	-7	-3	19	1	11	-15
CNc1oc(-c2ccc(Cl)cc2)nc1P(=O)(c1ccccc1)c1ccccc1	0	-14	49*	0	5	11
CCOc1ccccc1N1C(=O)CC(Sc2n[nH]c(-c3ccccc3)n2)C1=O (configuration not stated)	-5	-3	0	1	2	1
CCOC(=O)c1ccc(S(=O)(=O)Nc2ccccc2-c2nnn(CC)n2)cc1	-6	-3	-13	14	-32	47*
Cc1nnsc1C(=O)NC(C)c1ccccc1 (configuration not stated)	4	2	1	21*	5	-17
COC(=O)c1ccc(CN2CCCCC2)cc1	27*	-10	15	0	-9	26

Source: PubChem BioAssay
